Assay results published in PubChem BioAssay (EPA / NIEHS).
Results filed as inconclusive are left out. Active and inactive are the calls of the source. How the source made its calls, unless noted: active means hit-call score of the fitted dose curve at least 0.9, where 1 is the maximum; inactive means score below 0.9.

Columns and labels:
[1] = biological target: Oxysterols receptor LXR-alpha (Homo sapiens) (UniProt Q13133); assay: ATG_LXRa_TRANS: Attagene TRANS-FACTORIAL HepG2 Assay for human Liver X Receptor alpha (LXRa) (AID 2282980; active means hit-call score of the fitted dose curve at least 0.9, where 1 is the maximum); conditions: HepG2 Attagene TRANS reporter, LXRa transactivation
Oxysterols receptor LXR-alpha (Homo sapiens), sequence (Q13133 whole entry, looked up): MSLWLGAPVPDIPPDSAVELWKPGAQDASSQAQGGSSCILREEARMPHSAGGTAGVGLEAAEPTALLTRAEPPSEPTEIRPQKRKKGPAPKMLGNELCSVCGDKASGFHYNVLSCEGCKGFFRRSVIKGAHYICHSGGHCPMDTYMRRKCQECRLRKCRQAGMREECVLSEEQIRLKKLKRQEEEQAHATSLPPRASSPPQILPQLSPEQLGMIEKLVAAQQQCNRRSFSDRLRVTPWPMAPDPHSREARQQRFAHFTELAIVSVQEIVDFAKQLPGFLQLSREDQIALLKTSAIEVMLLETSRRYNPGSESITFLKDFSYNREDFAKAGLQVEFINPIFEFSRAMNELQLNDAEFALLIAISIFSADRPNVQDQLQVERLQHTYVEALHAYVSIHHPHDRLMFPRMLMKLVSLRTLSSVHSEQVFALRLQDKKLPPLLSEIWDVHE
In short: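 Transient HepG2 transfectants, 24 h dosing, RT-PCR/CE mRNA reporter quantitation; gain-of-signal vs DMSO.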

[2] = biological target: Oxysterols receptor LXR-beta (Homo sapiens) (UniProt P55055); assay: ATG_LXRb_TRANS: Attagene TRANS-FACTORIAL HepG2 Assay for human Liver X Receptor beta (LXRb) (AID 2282981; active means hit-call score of the fitted dose curve at least 0.9, where 1 is the maximum); conditions: HepG2 Attagene TRANS GAL4-LXRb reporter, mRNA
Oxysterols receptor LXR-beta (Homo sapiens), sequence (P55055 whole entry, looked up, the tested form may be a part): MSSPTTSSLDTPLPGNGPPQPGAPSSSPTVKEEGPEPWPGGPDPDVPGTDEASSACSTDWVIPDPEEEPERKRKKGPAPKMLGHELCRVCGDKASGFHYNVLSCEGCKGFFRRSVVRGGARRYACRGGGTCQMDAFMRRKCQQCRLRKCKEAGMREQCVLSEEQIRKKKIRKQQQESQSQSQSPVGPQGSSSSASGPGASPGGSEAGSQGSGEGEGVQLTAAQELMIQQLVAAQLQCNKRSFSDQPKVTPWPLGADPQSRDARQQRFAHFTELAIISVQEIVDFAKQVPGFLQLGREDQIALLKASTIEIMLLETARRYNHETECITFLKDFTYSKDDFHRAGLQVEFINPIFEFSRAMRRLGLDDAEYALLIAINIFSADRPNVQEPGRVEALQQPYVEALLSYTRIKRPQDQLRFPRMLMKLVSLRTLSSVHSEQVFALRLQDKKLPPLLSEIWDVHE
In short: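 Transient transfection HepG2 (multiplexed RTUs, GAL4-UAS); NR-Gal4 chimera; 24 h exposure; RNA → RT-PCR → 6-FAM primer extension → HpaI → CE; increase vs DMSO.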

[3] = biological target: Hepatocyte nuclear factor 4-alpha (Homo sapiens) (UniProt P41235); assay: ATG_HNF4a_TRANS: Attagene TRANS-FACTORIAL HepG2 Assay for human Hepatocyte Nuclear Factor 4 alpha (HNF4a) (AID 2282982; active means hit-call score of the fitted dose curve at least 0.9, where 1 is the maximum); conditions: HepG2 HNF4a transactivation reporter, mRNA readout
Hepatocyte nuclear factor 4-alpha (Homo sapiens), sequence (P41235 whole entry, looked up, the tested form may be a part): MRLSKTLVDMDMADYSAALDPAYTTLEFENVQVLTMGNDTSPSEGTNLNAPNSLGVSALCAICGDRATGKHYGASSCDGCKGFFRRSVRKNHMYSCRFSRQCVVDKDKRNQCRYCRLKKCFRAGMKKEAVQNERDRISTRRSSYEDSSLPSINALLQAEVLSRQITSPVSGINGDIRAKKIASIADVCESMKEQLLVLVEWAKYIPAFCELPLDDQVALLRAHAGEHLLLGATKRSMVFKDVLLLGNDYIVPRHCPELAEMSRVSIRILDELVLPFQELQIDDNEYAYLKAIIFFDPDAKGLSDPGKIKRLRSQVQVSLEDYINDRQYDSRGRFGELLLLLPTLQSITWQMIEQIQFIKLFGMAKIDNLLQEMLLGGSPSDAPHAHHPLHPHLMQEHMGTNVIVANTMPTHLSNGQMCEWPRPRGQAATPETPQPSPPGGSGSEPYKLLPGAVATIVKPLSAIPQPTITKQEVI
In short: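 Readout is fluorescent reporter-transcript fragments resolved by capillary electrophoresis after RT-PCR from HepG2 cells dosed for 24 h. Cells carried transfected GAL4-UAS reporter constructs measuring exogenous NR-GAL4 chimera activity; DMSO served as baseline.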

[4] = ATG_M_32_TRANS: Attagene TRANS-FACTORIAL HepG2 Assay for M32 Transcription Factor (Internal Marker) (AID 2282984; active means hit-call score of the fitted dose curve at least 0.9, where 1 is the maximum;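 further: transcript level of a background control reporter unit measured by RT-PCR and capillary electrophoresis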); conditions: HepG2 Attagene TRANS M32 internal marker reporter
In short: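 Measures reporter mRNA induction in human HepG2 liver cells after 24 h chemical treatment. Transcripts from transiently transfected GAL4-UAS reporter units are amplified, fluorescently labelled and sized by capillary electrophoresis; gain of signal relative to DMSO.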

[5] = biological target: Nuclear receptor subfamily 4 group A member 2 (Homo sapiens) (UniProt P43354); assay: ATG_NURR1_TRANS: Attagene TRANS-FACTORIAL HepG2 Assay for human Nuclear Receptor Related Protein 1 (NURR1) (AID 2282985; active means hit-call score of the fitted dose curve at least 0.9, where 1 is the maximum); conditions: HepG2 Attagene TRANS reporter, mRNA readout
Nuclear receptor subfamily 4 group A member 2 (Homo sapiens), sequence (P43354 whole entry, looked up, the tested form may be a part): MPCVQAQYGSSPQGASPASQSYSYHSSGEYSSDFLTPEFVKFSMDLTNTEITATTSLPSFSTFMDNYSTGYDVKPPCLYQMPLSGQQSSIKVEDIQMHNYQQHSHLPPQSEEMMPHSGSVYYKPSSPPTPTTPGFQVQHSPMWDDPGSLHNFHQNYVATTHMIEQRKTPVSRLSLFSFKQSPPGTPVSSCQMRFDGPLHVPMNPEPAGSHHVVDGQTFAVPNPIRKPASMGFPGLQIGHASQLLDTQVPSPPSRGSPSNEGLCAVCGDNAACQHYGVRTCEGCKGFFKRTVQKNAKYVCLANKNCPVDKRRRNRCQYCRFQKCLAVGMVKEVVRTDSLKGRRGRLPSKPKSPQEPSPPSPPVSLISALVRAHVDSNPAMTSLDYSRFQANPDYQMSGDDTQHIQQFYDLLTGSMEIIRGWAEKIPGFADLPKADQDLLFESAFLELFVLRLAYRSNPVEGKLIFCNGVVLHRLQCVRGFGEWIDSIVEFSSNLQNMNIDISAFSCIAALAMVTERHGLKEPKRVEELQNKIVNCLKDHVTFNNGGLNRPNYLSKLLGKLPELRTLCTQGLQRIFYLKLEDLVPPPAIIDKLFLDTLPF
In short: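 Transient transfection of HepG2, human liver cells, with multiple GAL4-UAS reporter transcription units. Cells dosed 24 h, RNA isolated, reverse-transcribed, PCR-amplified, FAM-labelled, HpaI-digested, sized by capillary electrophoresis. DMSO served as negative control.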

[6] = biological target: Transcriptional activator Myb (Homo sapiens) (UniProt P10242); assay: ATG_Myb_CIS: Attagene CIS-FACTORIAL HepG2 Assay for human Myeloblastosis (Myb) Proto-Oncogene Transcription Factor (AID 2282986); conditions: HepG2 Attagene CIS-FACTORIAL Myb reporter transcription; actives raise or lower the signal
Transcriptional activator Myb (Homo sapiens), sequence (P10242 whole entry, looked up): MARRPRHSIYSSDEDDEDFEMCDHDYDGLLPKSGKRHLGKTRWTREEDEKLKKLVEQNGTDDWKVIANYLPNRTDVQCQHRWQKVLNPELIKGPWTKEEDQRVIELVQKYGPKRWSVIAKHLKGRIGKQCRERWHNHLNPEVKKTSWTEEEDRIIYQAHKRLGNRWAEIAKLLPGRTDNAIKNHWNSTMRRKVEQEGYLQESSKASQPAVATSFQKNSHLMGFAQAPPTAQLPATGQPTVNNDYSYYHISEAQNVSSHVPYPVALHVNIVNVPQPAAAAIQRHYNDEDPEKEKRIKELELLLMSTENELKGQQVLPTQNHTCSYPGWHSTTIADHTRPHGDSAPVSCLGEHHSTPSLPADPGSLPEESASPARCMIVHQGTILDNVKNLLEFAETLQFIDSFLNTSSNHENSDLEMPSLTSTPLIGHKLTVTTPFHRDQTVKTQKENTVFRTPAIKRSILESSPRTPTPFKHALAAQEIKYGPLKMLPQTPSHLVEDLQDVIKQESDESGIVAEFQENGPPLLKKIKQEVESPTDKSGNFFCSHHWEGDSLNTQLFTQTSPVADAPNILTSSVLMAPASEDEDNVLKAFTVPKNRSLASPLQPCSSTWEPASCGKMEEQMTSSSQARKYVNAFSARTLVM
In short: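 HepG2, transient MRTU transfection (cis-element promoters, endogenous TF activity), 24 h compound exposure. Readout: reporter mRNA via RT-PCR, 6-FAM labeling, HpaI digest, capillary electrophoresis. Gain/loss fit vs DMSO.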

[7] = biological target: Nuclear respiratory factor 1 (Homo sapiens) (UniProt Q16656); assay: ATG_NRF1_CIS: Attagene CIS-FACTORIAL HepG2 Assay for human Nuclear Respiratory Factor 1 (NRF1) Orphan Gene (AID 2282987); conditions: HepG2 NRF1 cis-element reporter, Attagene multiplex; actives raise or lower the signal
Nuclear respiratory factor 1 (Homo sapiens), sequence (Q16656 whole entry, looked up): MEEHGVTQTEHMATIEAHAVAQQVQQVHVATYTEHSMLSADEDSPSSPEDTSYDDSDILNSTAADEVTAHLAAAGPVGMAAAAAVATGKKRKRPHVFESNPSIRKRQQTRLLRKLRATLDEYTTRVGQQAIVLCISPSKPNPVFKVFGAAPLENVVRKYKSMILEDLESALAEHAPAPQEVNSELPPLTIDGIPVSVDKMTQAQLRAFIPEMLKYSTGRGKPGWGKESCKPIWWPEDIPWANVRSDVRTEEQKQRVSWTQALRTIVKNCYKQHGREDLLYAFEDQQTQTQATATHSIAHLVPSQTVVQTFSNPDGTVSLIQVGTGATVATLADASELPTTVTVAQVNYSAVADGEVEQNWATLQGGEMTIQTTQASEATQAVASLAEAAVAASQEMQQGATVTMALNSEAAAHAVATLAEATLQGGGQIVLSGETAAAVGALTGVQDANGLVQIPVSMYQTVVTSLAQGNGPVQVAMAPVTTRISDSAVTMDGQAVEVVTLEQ
In short: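 Endogenous NRF1-driven reporter transcription measured in transiently transfected human HepG2 liver cells. Readout: reporter mRNA by RT-PCR and capillary electrophoresis with fluorescence detection, 24 h post-dosing. Gain or loss of signal fitted relative to DMSO baseline.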

[8] = ATG_NFI_CIS: Attagene CIS-FACTORIAL HepG2 Assay for human Nuclear Factor I (NFI) (AID 2282989); conditions: HepG2 cis-regulatory reporter, NFI response element transcription; actives raise or lower the signal
In short: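 Endogenous TF activity in HepG2 cells transiently transfected with cis-element-driven multiplexed reporter units, read 24 h after dosing. Reporter mRNA quantified by RT-PCR, 6-FAM labelling, HpaI digestion and capillary electrophoresis; bidirectional fit versus DMSO.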

[9] = biological target: Myc proto-oncogene protein (Homo sapiens) (UniProt P01106); assay: ATG_Myc_CIS: Attagene CIS-FACTORIAL HepG2 Assay for human Myelocytomatosis (Myc) Proto-Oncogene Transcription Factor (AID 2282990); conditions: HepG2, Attagene cis-reporter transcription factor activity; actives raise or lower the signal
Myc proto-oncogene protein (Homo sapiens), sequence (P01106 whole entry, looked up): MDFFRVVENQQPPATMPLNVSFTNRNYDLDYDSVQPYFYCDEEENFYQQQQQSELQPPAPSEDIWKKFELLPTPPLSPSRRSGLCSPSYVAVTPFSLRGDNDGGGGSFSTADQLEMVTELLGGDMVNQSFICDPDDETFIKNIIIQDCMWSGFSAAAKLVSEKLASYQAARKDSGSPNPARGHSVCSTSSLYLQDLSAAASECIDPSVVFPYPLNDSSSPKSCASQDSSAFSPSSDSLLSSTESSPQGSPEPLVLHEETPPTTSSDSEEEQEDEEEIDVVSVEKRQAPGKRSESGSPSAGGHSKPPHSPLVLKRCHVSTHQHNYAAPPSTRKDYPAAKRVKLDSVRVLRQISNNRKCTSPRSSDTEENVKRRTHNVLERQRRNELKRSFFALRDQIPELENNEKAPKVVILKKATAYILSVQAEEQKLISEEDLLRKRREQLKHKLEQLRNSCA
In short: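 HepG2, transient MRTU transfection (cis promoters, endogenous TFs); 24 h dosing; TriZol RNA → oligo(dT) RT → PCR → 6-FAM primer extension → HpaI cut → CE. Bidirectional fit vs DMSO.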

[10] = ATG_NF_kB_CIS: Attagene CIS-FACTORIAL HepG2 Assay for human Nuclear Factor Kappa B (NF-kB) (AID 2282991); conditions: HepG2 Attagene cis-factorial NF-kB reporter mRNA; actives raise or lower the signal
In short: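 Read-out: reporter transcript levels quantified by RT-PCR plus capillary electrophoresis of 6-FAM-labelled, HpaI-cut fragments. Transfected HepG2 cells, 24 h compound exposure, endogenous NF-kB-driven cis element; gain or loss scored versus DMSO.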

[11] = ATG_NRF2_ARE_CIS: Attagene CIS-FACTORIAL HepG2 Assay for human Nuclear Factor Erythroid 2 Related Factor 2 (NFR2) response to Antioxidant Response Elements (ARE) (AID 2282992); conditions: HepG2 Attagene ARE/NRF2 reporter, transcription factor activity; actives raise or lower the signal
In short: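 Multiplexed reporter mRNA profiling in HepG2 after a 24 h chemical exposure. Curves fitted in both directions relative to DMSO negative control.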

[12] = ATG_Oct_MLP_CIS: Attagene CIS-FACTORIAL HepG2 Assay for human Octamer-Binding Transcription Factor (Oct) (AID 2282993); conditions: HepG2 Attagene cis-factorial Oct reporter, mRNA; actives raise or lower the signal
In short: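 HepG2 cells transiently transfected with cis-element-driven reporter transcription units (endogenous TF activity); 24 h compound exposure. Reporter mRNA quantified by RT-PCR, 6-FAM labelling, HpaI digestion and capillary electrophoresis; bidirectional fit versus DMSO baseline.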

[13] = BSK_3C_uPAR: BioMAP Diversity Plus: 3C Assay for Urokinase-type plasminogen activator receptor (uPAR) Biomarker Activity (AID 2282998); conditions: BioMAP 3C HUVEC, uPAR biomarker ELISA; actives raise or lower the signal
In short: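 Primary human umbilical vein endothelial cells, 3C system; surface uPAR measured by ELISA 24 h after dosing. Cytotoxicity via SRB total protein in parallel cultures; bidirectional fit against DMSO.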

[14] = BSK_3C_VCAM1: BioMAP Diversity Plus: 3C Assay for Vascular cell adhesion molecule 1 (VCAM1) Biomarker Activity (AID 2282999); conditions: BioMAP 3C HUVEC, VCAM1 ELISA, cytokine-stimulated; actives raise or lower the signal
In short: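 Endothelial cells from human umbilical vein are treated with test chemical. At 24 h, VCAM-1 is measured by ELISA, and responses in either direction are fitted relative to DMSO.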

[15] = biological target: Cellular tumor antigen p53 (Homo sapiens) (UniProt P04637); assay: ATG_p53_CIS: Attagene CIS-FACTORIAL HepG2 Assay for human p53 Transcription Factor (AID 2282994); conditions: HepG2 p53 cis-element reporter, Attagene mRNA; actives raise or lower the signal
Cellular tumor antigen p53 (Homo sapiens), sequence (P04637 whole entry, looked up): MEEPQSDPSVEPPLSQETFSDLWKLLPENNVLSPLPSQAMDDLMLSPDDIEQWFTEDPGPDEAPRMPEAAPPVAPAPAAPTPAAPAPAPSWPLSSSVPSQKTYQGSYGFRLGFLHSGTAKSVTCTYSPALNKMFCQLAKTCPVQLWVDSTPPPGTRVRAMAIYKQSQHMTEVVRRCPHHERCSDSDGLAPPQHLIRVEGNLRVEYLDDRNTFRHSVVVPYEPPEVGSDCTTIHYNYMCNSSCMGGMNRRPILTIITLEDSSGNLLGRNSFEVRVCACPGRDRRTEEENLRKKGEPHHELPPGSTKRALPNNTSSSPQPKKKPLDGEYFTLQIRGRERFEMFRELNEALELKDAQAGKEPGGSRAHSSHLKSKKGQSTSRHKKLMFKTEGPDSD
In short: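 Multiplexed reporter mRNA assay in human HepG2 liver cells; cis-regulated units report endogenous factor activity. Values come from bidirectional curve fitting against DMSO negative control after 24 h treatment.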

[16] = ATG_M_06_TRANS: Attagene TRANS-FACTORIAL HepG2 Assay for M06 Transcription Factor (Internal Marker) (AID 2282983; active means hit-call score of the fitted dose curve at least 0.9, where 1 is the maximum); conditions: HepG2 Attagene TRANS M06 internal marker reporter
In short: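 Measured by capillary electrophoresis of fluorescently labelled RT-PCR products, this endpoint reflects reporter mRNA in HepG2 cells harbouring exogenous NR-GAL4 reporter constructs after 24 h exposure, with DMSO as baseline.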

OCCN1CCOCC1
outcome [1]: inactive
outcome [2]: inactive
outcome [3]: inactive
outcome [4]: inactive
outcome [5]: inactive
outcome [6]: inactive
outcome [7]: inactive
outcome [8]: inactive
outcome [9]: inactive
outcome [10]: inactive
outcome [11]: inactive
outcome [12]: inactive
outcome [13]: inactive
outcome [14]: inactive

CC(=O)OC(C)(C)C
outcome [1]: inactive
outcome [2]: inactive
outcome [3]: inactive
outcome [4]: inactive
outcome [5]: inactive
outcome [6]: inactive
outcome [7]: inactive
outcome [8]: inactive
outcome [9]: inactive
outcome [10]: inactive
outcome [11]: inactive
outcome [12]: inactive
outcome [15]: inactive

CCC(C)(C)C1CCC(OC)CC1 (stereo not drawn)
outcome [1]: inactive
outcome [2]: inactive
outcome [6]: inactive
outcome [7]: inactive
outcome [8]: inactive
outcome [9]: inactive
outcome [10]: inactive
outcome [11]: inactive
outcome [12]: inactive
outcome [15]: inactive

CCC(C)COC(=O)CC(C)C (stereo not drawn)
outcome [1]: inactive
outcome [2]: inactive
outcome [4]: inactive
outcome [6]: inactive
outcome [7]: inactive
outcome [8]: inactive
outcome [9]: inactive
outcome [10]: inactive
outcome [11]: inactive
outcome [12]: inactive
outcome [15]: inactive

O=Cc1ccccc1O
outcome [1]: inactive
outcome [2]: inactive
outcome [3]: inactive
outcome [4]: inactive
outcome [5]: inactive
outcome [6]: inactive
outcome [7]: inactive
outcome [8]: inactive
outcome [9]: inactive
outcome [10]: inactive
outcome [11]: inactive
outcome [12]: inactive
outcome [15]: inactive

CC1=CCC(=C(C)C)CC1
outcome [1]: inactive
outcome [2]: inactive
outcome [3]: inactive
outcome [5]: inactive
outcome [6]: inactive
outcome [7]: inactive
outcome [8]: inactive
outcome [9]: inactive
AC50 [11]: 32 µM (active)
outcome [12]: inactive
outcome [15]: inactive

CC(=O)OC/C=C(C)/C=C/C=C(C)/C=C/C1=C(C)CCCC1(C)C
outcome [1]: inactive
outcome [3]: inactive
outcome [4]: inactive
outcome [5]: inactive
outcome [6]: inactive
AC50 [7]: 167 µM (active)
outcome [8]: inactive
outcome [9]: inactive
AC50 [10]: 39.8 µM (active)
AC50 [11]: 3.64 µM (active)
outcome [12]: inactive
AC50 [15]: 146 µM (active)

CC(=O)CCc1ccc(O)cc1
outcome [1]: inactive
outcome [2]: inactive
outcome [16]: inactive
outcome [4]: inactive
outcome [6]: inactive
outcome [7]: inactive
outcome [8]: inactive
outcome [9]: inactive
outcome [10]: inactive
outcome [11]: inactive
outcome [12]: inactive
outcome [15]: inactive

CCCO
outcome [1]: inactive
outcome [16]: inactive
outcome [4]: inactive
outcome [5]: inactive
outcome [7]: inactive
outcome [8]: inactive
outcome [9]: inactive
outcome [10]: inactive
outcome [11]: inactive
outcome [12]: inactive
outcome [15]: inactive

CC1=CC[C@@H]2C[C@H]1C2(C)C
outcome [2]: inactive
outcome [16]: inactive
outcome [5]: inactive
outcome [6]: inactive
outcome [7]: inactive
outcome [8]: inactive
outcome [9]: inactive
outcome [10]: inactive
outcome [11]: inactive
outcome [12]: inactive

CC(=O)OCC=C(C)CCC=C(C)CCC=C(C)C
outcome [2]: inactive
outcome [16]: inactive
outcome [5]: inactive
AC50 [7]: 154 µM (active)
AC50 [8]: 157 µM (active)
outcome [9]: inactive
outcome [10]: inactive
AC50 [11]: 49.5 µM (active)
outcome [12]: inactive
outcome [13]: inactive
outcome [14]: inactive
